Compound activity as filed in PubChem BioAssay.
CtBP-E1A inh = inhibitors of CtBP/E1A interaction; AlphaScreen GST-E1A/His-CtBP binding, 1536-well; stronger effect = lower value; activity change, % (no concentration beside the values); hit rate 0.49% among 340,000; in the data active = activity change below about -65%; inconclusive = mostly about -30% to -63%; also: % is scaled to controls: 0 for no effect and ±100 for the full control effect
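In 5 uL wells, 23 nL compound meets equimolar GST-E1A and His-CtBP (5X stock 125 nM each) for 2 h, 37 °C. Beads (5X, 50 ug/mL) then 1 h, 37 °C, dark.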
Six1-Eya2 blk = blocks human Six1 binding to Eya2; Q15475+O00167; activity change, % (test concentration not listed); AlphaScreen GST-Six1/His-Eya2 binding, biochemical; stronger effect = lower value; hit rate 0.56% among 360,000; in the data active = activity change below about -65%; inconclusive = mostly about -30% to -63%; also: % is scaled to controls: 0 for no effect and ±100 for the full control effect
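AlphaScreen luminescence read after one hour at 37 °C in darkness. Pin-transferred compounds met GST-Six1 and His-Eya2 protein (5X stock 250 nM/500 nM) plus glutathione donor and Ni-chelate acceptor beads (5X, 50 ug/mL).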
HP1b binding inh = HP1-beta chromodomain-methylated histone interaction inhibition. P83916. AlphaScreen HP1-beta / biotin-H3K9me3 peptide binding. Potency, µM (doses to about 114 µM), for inactives: at the highest dose activity change, negative = inhibition, usual class: inhibitors. hit rate 0.56% among 390,000; also: potency is read from the fitted curve at half-maximal effect; nearly all actives have a fitted effect of over 70% in size
Target sequence (P83916 whole entry, looked up): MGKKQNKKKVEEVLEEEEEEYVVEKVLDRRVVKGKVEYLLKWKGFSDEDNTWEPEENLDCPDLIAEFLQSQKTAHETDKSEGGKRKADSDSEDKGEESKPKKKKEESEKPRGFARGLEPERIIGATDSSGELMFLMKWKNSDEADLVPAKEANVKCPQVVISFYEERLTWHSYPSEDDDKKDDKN
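AlphaScreen: HP1-beta (50 nM) preformed 30 min with biotin-H3(1-18)K9me3 peptide (50 nM) in PBS pH 7.4, 0.01% Tween-20. Compound added for 30 min at RT, then streptavidin donor/nickel chelate acceptor beads (10 ug/mL) for 30 min.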
JMJD2A Tudor inh = inhibitors of human JMJD2A Tudor domain. O75164. AlphaScreen JMJD2A-Tudor / H3K4me3 peptide binding. Potency, µM (top dose mostly 114 µM), without a hit: at the top dose activity change, negative = inhibition, most hits filed as inhibitors. hit rate 4.4% among 390,000. AID 504339; also: potency is read from the fitted curve at half-maximal effect; % is scaled to controls: 0 for no effect and ±100 for the full control effect; nearly all actives have a fitted effect of over 50% in size
G9a inh = blocks human histone lysine methyltransferase G9a; G9a H3K9 monomethylation, AlphaScreen, 2 h; Potency, µM (highest dose often 102 µM), for the others: at the highest dose activity, negative = inhibition, hits mostly inhibitors; hit rate 8.8% among 350,000; AID 504332; Q96KQ7; also: potency is read from the fitted curve at half-maximal effect; % is scaled to controls: 0 for no effect and ±100 for the full control effect; nearly all actives have a fitted effect of over 75% in size
Target sequence (Q96KQ7 913-1193 limits assumed): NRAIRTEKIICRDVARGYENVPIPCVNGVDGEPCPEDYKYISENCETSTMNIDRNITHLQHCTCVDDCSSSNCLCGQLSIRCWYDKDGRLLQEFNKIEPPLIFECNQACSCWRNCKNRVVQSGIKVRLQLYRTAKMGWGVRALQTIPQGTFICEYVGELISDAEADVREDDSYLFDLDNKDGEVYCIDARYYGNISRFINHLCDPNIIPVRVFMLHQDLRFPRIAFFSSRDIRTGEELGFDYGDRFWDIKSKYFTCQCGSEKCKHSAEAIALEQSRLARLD
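G9a (20 nM) was preincubated 15 min with compound, then reacted 2 h at room temperature with 500 nM biotin-H3K9 peptide and 20 µM SAM. Monomethyl-H3K9 detected by AlphaScreen using anti-H3K9me1 antibody.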
BAZ2B inh = inhibitors of human BAZ2B bromodomain. Q9UIF8. Potency, µM (highest dose often 114 µM), for the others: top-dose activity change, negative = inhibition, hits mostly inhibitors. AlphaScreen BAZ2B-H3K14Ac peptide displacement. AID 504333. hit rate 4.4% among 360,000; also: potency is read from the fitted curve at half-maximal effect; % is scaled to controls: 0 for no effect and ±100 for the full control effect; nearly all actives have a fitted effect of over 60% in size
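BAZ2B 50 nM plus b-H3(5-23)K14Ac 50 nM, PBS pH 7.4/0.01% Tween-20, 30 min RT; compound added (max 110 uM), 30 min RT; streptavidin donor/Ni-chelate acceptor beads 10 ug/mL final, 20 min dark; AlphaScreen read.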
* marks the source's active call; other numbers are inactive results; ? = inconclusive; nt = no result shown; [ ] = dose if it differs, or a comment. Compounds with a hit are over-represented: about 10% of the library has one in this group of screens. Unless noted, calls follow the shape of the dose curve; as a rule, active = well fitted inhibition curve with a large enough effect; inconclusive = small, poorly fitted or top-dose-only effect; inactive = no such curve, though single readings can be large or run the other way.

SMILES	CtBP-E1A inh	Six1-Eya2 blk	HP1b binding inh	JMJD2A Tudor inh	G9a inh	BAZ2B inh
COc1ccc(-c2noc(-c3ccc(NC4CCCC4)c([N+](=O)[O-])c3)n2)cc1	nt	nt	58%	-8%	?	-32%
O=C1NC(=Nc2ccc(Cl)cc2)/C(=C/c2ccco2)S1	5	-10	-1%	11µM*	3.2µM*	50µM*
Cc1cccc2sc(NNC(=O)c3cc(=O)c4ccccc4o3)nc12	-4	-17	-12%	?	nt	45µM*
CN(/N=C/c1ccccc1O)C(=S)c1ccccc1	-19	?	-5%	?	nt	?
CC1CCCC(C)N1C(=O)Cn1cc(/C=C2/C(=O)Nc3ccccc32)c2ccccc21 (stereo not drawn)	-11	-20	?	?	10µM*	?
COc1ccc(NC(=O)CSc2ccc3nnc(-c4cccnc4)n3n2)c(OC)c1	-68*	?	28%	-9%	?	?
Cn1c(O)c(N=Nc2ccccc2)c2ccccc21	-13	8	1%	-11%	22µM*	-8%
Cc1cc(=O)c2c(o1)C(=O)c1occc1C2=O	0	-29	-23%	45µM*	nt	nt
CC(C)(O)[C@H](O)COc1c2occc2cc2ccc(=O)oc12	4	10	-1%	-22%	1.4µM*	-6%
COc1ccc(N=C(NN)c2ccc3ccccc3n2)cc1	1	-8	-12%	-26%	8.9µM*	?
COc1ccc(-c2nn(-c3ccccc3)cc2C(=O)Nc2cccc(C(=O)O)c2)cc1[N+](=O)[O-]	nt	7	-28%	50µM*	nt	40µM*
CCOc1ccc(Br)cc1S(=O)(=O)Nc1ccc(N2CCOCC2)cc1	-6	-3	-7%	-18%	11µM*	?
Nc1cccc(Cl)c1N1CCOCC1	4	-2	?	20µM*	12%[0.0925 µM]	-1%
CCC1(C)NC(c2ccc3c(c2)OCO3)=CC(c2ccccc2O)N1 (stereo not drawn)	nt	nt	4%[57 µM]	-4%[57.1 µM]	nt	nt
CCn1cc(C(=O)O)c(=O)c2cc(F)c(N/N=C/c3ccccc3)cc21	-74*	?	22%	-8%	7%[59 µM]	-1%
O=C1CSC(=S)N1/N=C/c1ccc2c(c1)OCCO2	-82*	-28	-9%	?	?	?
Cc1cccc(NC(=O)c2ccc(-n3c(C)nnc3C)cc2)c1	nt	nt	28%[57 µM]	2%	3%[59 µM]	-1%
OCCCCC#Cc1c(-c2ccsc2)sc2ccccc12	3	0	101%	47%	52%	29%
COc1ccc(C(=O)Nc2nncs2)cc1S(=O)(=O)N1CC(c2ccccc2)CC1=O (stereo not drawn)	-8	-10	55%	-13%	50µM*	4%
O=C(NCCc1nc2ccccc2n1CCOc1ccc2ccccc2c1)C1CCCCC1	nt	nt	5%[57 µM]	-29%[57.1 µM]	nt	nt
COc1cc(-c2ncc3ccccn23)cc(OC)c1OC	-7	-5	50µM*	11µM*	25µM*	45µM*
N#CC1=C2Nc3ccccc3N2C(=O)NC1(c1ccccc1)C(F)(F)F (stereo not drawn)	1	2	?	56µM*	1%[12.7 µM]	4%
CC(C)[C@H](NC(=O)NCc1ccc(Cl)cc1)C(=O)O	13	4	33%	-1%	15%[12.7 µM]	12%
O=C(COC(=O)Cc1c[nH]c2ccccc12)Nc1ccc(Cl)cc1	5	4	nt	nt	nt	nt
COCCn1c(C)cc(C(=O)COC(=O)c2ccc([N+](=O)[O-])o2)c1C	-6	-8	4%	?	79µM*	45µM*
SMILES	CtBP-E1A inh	Six1-Eya2 blk	HP1b binding inh	JMJD2A Tudor inh	G9a inh	BAZ2B inh
CSc1cccc(NC(=O)Cn2ncn3c(cc4ccccc43)c2=O)c1	nt	nt	12%	-24%	12%[59 µM]	-9%
O=c1c2cnn(-c3ccc(F)cc3)c2ncn1Cc1cccc(Cl)c1	nt	nt	34%	15%	2%[59 µM]	1%
O=C(Nc1ccc(F)c(Cl)c1)C1CCN(c2ncccn2)CC1	nt	nt	7%	-14%	-4%[59 µM]	3%
Cc1ccc2cccc(NC(=O)COc3ccccc3Cl)c2n1	nt	nt	39%	-5%	-26%[59 µM]	-2%
C/C(CC(=O)Nc1ccc(N(C)C)cc1)=N\NC(=O)c1ccncc1	-5	-11	17%	-12%	35µM*	-33%
Cc1ccc(/C(O)=C2\C(=O)C(=O)N(Cc3cccnc3)C2c2ccccc2[N+](=O)[O-])cc1 (stereo not drawn)	-1	-17	3%	-27%	56µM*	-22%
CCOc1cc(C(=O)Nc2ccc(S(=O)(=O)Nc3nnc(CC)s3)cc2)cc(OCC)c1OCC	-12	1	44%	25µM*	?	-1%
COC(=O)c1cc2c(cc1NC(=O)c1cnn(-c3ccccc3)c1-n1cccc1)OCO2	nt	nt	26%	-11%	7%[59 µM]	2%
O=C(CCSc1ccccc1)Nc1ccc(S(=O)(=O)N2CCOCC2)cc1	0	-3	49%	-24%	-46%	56µM*
Cn1c(O)c(N=Nc2ccc(F)cc2)c2ccccc21	-2	-11	?	-31%	25µM*	-3%
CCOC(=O)C1CCN(C(=S)Nc2ccc(C)cc2)CC1	nt	-10	52%	-13%	-19%	-25%
[O-]/C(=C(\C(=S)NCc1ccco1)[n+]1ccccc1)c1ccccc1Br	-4	0	-1%	-20%	?	?
Oc1ccc(-c2csc(Nc3ccc4c(c3)OCO4)n2)c(O)c1	nt	-22	?	56µM*	nt	nt
CC1(C)CC(=O)c2cc(-c3nc(-c4ccc(Cl)cc4)cs3)c(=O)n(-c3ccc(F)cc3)c2C1	nt	nt	15%	-10%	?	6%
CC1(C)CC(=O)C2=C(C1)NC1=C(C(=O)c3ccccc31)C2c1ccccc1 (stereo not drawn)	0	?	50µM*	40µM*	20µM*	32µM*
CCCCNS(=O)(=O)c1ccc2nc(-c3cccnc3)cc(C(=O)NCCCOC(C)C)c2c1	nt	nt	13%	-12%	-6%[59 µM]	3%
COc1ccc(NC(=O)N2CCc3ccccc3C2)cc1	-8	-5	30%	-14%	5%	-10%
COc1ccc(CNc2ncnc3ccc(-c4ccoc4)cc23)c(OC)c1	nt	nt	nt	nt	-29%[0.501 µM]	nt
Cc1ccc(N2C(=O)CS(=O)(=O)CC2=O)cc1	10	-6	63%	-6%	32µM*	-18%
COc1ccc(C(=O)Oc2ccc(Br)cc2C(=S)N2CCOCC2)cc1	-29	-19	70%	-31%	56µM*	-24%
